# Results filed as inconclusive are left out. A number with no mark means an inactive call.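 How the source made its calls, unless noted: active means cell viability at or below a set limit in both duplicate runs, the limit being the all-compound median minus 4 SD (cut at about 23% in these data, passing the limit was not always enough); inconclusive means no clear call, values can overlap the other calls; inactive means the rest.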
# Test: growth suppression of beta-catenin knockout HCT116, pilot screen, human colon tumor cells (AID 823);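 further: 0% = wells killed by 20 µM Hyamine and 100% = untreated DMSO cell wells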
# Conditions: CellTiter-Glo, 60 h, at 10 µM, stronger effect = lower value
row,Compound,viability [%]
1,COc1ccc(OC)c(NC(=O)NC2(C(F)(F)F)Oc3ccccc3O2)c1,54.9
2,COc1ccc(S(=O)(=O)NCc2ccc3c(c2)cc(C)n3C)cc1,99.1
3,COc1ccc(C(c2sc3nc(C)nn3c2O)N2CCC(C(N)=O)CC2)cc1OC (stereo not given),99.7
4,CCN(CC)CCNC(=O)Cn1cnc2sc(C)c(S(=O)(=O)N3CCOCC3)c2c1=O,99
5,C=C(C)Cn1c(CNC(C)=O)nc2ccccc21,108
6,CCOc1ccc(Cn2nnc(C(=O)NCCc3ccccc3)c2N)cc1,96.9
7,CC(C)c1nc(SCC(=O)Nc2ccc3c(c2)OCCO3)c2c(=O)n(C)c(=O)n(C)c2n1,85.4
8,COc1ccc(OC)c(NC(=O)c2cnc3n(c2=O)CCS3)c1,100
9,Cc1[nH]c2ccc(-c3n[nH]c(=S)n3C)cc2c1C,98.9
10,COc1ccccc1-c1c(C#N)c(SCC(=O)N2CCCC2)nc(C)c1C(N)=O,101
11,COc1ccc(C2N3CC4(C)CN2CC(C)(C3)C4)cc1OC (stereo not given),105
12,O=S(=O)(NCCOCCNS(=O)(=O)c1ccccc1)c1ccccc1,91.2
13,CC(C)(C)NC(=O)c1ccc(NC(=O)C2COc3ccccc3O2)cc1 (stereo not given),99.3
14,O=C(Cn1c(=O)oc2cc(S(=O)(=O)N3CCOCC3)ccc21)N1CCc2ccccc2C1,103
15,COC(=O)c1ccc(N2C(=O)CC(Sc3n[nH]c(C)n3)C2=O)cc1 (stereo not given),96.6
16,COc1cc(C(=O)Nc2cccc(-c3nc4ccccc4o3)c2C)cc(OC)c1OC,91.2
17,Cc1ccc(C(=O)CC(C(=O)O)c2cn(CCC#N)c3ccccc23)cc1 (stereo not given),98.3
18,CC1=C(C(=O)OC2CCCCCCC2)C(c2ccc(O)cc2)NC(=O)N1 (stereo not given),73.8
19,COc1nc(NC(C)(C)C)nc(Oc2ccc(=O)n(C)n2)n1,102
20,CC(CCc1ccco1)NC(=O)Cn1nc(Cc2ccncc2)c2ccccc2c1=O (stereo not given),89.4

row,Compound,viability [%]
1,CSc1nc2c(c(=O)n1-c1ccc(F)cc1)SCC2,102
2,COc1ccc(NC(=O)C2CCN(S(=O)(=O)c3cccnc3)CC2)cc1Cl,97.3
3,Nn1c(SCC(=O)Nc2ccc(F)cc2)nnc1-c1ccccn1,109
4,COc1ccccc1C1C=C(c2ccccc2)Nc2nnnn21 (stereo not given),72.2
5,CC1CCN(CC(O)COc2cccc(F)c2)CC1 (stereo not given),96.7
6,COc1ccc(Cl)cc1Nc1nc(N2CCCC2)nc(N2CCCC2)n1,95.5
7,Clc1ccccc1C1CC(c2ccccc2)Nc2ncnn21 (stereo not given),83.9
8,CCN(CCCNS(=O)(=O)c1ccc2c(c1)CCN2C(C)=O)c1cccc(C)c1,75.3
9,Nc1c(S(=O)(=O)c2ccccc2)c2nc3ccccc3nc2n1Cc1ccco1,78.8
10,O=C(c1cc(F)c(F)cc1Cl)N1CCCCC1,92.1
11,CC(=O)N1CCc2c(sc(NC(=O)C3CC3)c2-c2nc3ccccc3s2)C1,65.4
12,CC1=CC(C)(C)N(C(=O)CSc2nnc(-c3ccccc3)o2)c2ccc(C)cc21,62
13,O=C(NCCC1=CCCCC1)NC1CCCCC1,87.2
14,Cn1c(C(=O)N2CCCC2)cc2c(=O)n(C)c3ccccc3c21,102
15,COc1ccc(C2C(C(=O)NCCN3CCOCC3)c3ccccc3C(=O)N2C)cc1OC (stereo not given),91.5
16,CCOc1ccc2nc(NC(=O)Nc3cccs3)sc2c1,40.1
17,CC(=O)N1CCC(Nc2ccc(C)cc2)CC1,101
18,CC(C)Sc1nc(-c2cccs2)nc2c1c(=O)n(C)c(=O)n2C,77.3
19,CC(=O)Nc1cc(NC(C)=O)c(CC(C)C)s1,94.9
20,Cc1cc(C)c(NC(=O)C(C)(C)C)c(Cl)c1,89.8

# Test: growth suppression of PTEN-deleted HCT116, pilot screen, cell-based, HCT116 clonal line, CellTiter-Glo (AID 824;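 active means viability at or below 27.92% in each of two runs, the all-compound median minus 4 SD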;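 further: 0% = 20 µM Hyamine control and 100% = vehicle cell control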)
# Conditions: 60 h, at 10 µM, stronger effect = lower value
row,Compound,viability [%]
1,COc1ccc(OC)c(NC(=O)NC2(C(F)(F)F)Oc3ccccc3O2)c1,71.5
2,COc1ccc(S(=O)(=O)NCc2ccc3c(c2)cc(C)n3C)cc1,96
3,COc1ccc(C(c2sc3nc(C)nn3c2O)N2CCC(C(N)=O)CC2)cc1OC (stereo not given),96.2
4,CCN(CC)CCNC(=O)Cn1cnc2sc(C)c(S(=O)(=O)N3CCOCC3)c2c1=O,99.3
5,C=C(C)Cn1c(CNC(C)=O)nc2ccccc21,94.3
6,CCOc1ccc(Cn2nnc(C(=O)NCCc3ccccc3)c2N)cc1,89.9
7,CC(C)c1nc(SCC(=O)Nc2ccc3c(c2)OCCO3)c2c(=O)n(C)c(=O)n(C)c2n1,84.4
8,COc1ccc(OC)c(NC(=O)c2cnc3n(c2=O)CCS3)c1,95.9
9,Cc1[nH]c2ccc(-c3n[nH]c(=S)n3C)cc2c1C,93.3
10,COc1ccccc1-c1c(C#N)c(SCC(=O)N2CCCC2)nc(C)c1C(N)=O,98.2
11,COc1ccc(C2N3CC4(C)CN2CC(C)(C3)C4)cc1OC (stereo not given),101
12,O=S(=O)(NCCOCCNS(=O)(=O)c1ccccc1)c1ccccc1,96.1
13,CC(C)(C)NC(=O)c1ccc(NC(=O)C2COc3ccccc3O2)cc1 (stereo not given),96.4
14,O=C(Cn1c(=O)oc2cc(S(=O)(=O)N3CCOCC3)ccc21)N1CCc2ccccc2C1,93.8
15,COC(=O)c1ccc(N2C(=O)CC(Sc3n[nH]c(C)n3)C2=O)cc1 (stereo not given),93.2
16,COc1cc(C(=O)Nc2cccc(-c3nc4ccccc4o3)c2C)cc(OC)c1OC,98.7
17,Cc1ccc(C(=O)CC(C(=O)O)c2cn(CCC#N)c3ccccc23)cc1 (stereo not given),104
18,CC1=C(C(=O)OC2CCCCCCC2)C(c2ccc(O)cc2)NC(=O)N1 (stereo not given),72
19,COc1nc(NC(C)(C)C)nc(Oc2ccc(=O)n(C)n2)n1,96.5
20,CC(CCc1ccco1)NC(=O)Cn1nc(Cc2ccncc2)c2ccccc2c1=O (stereo not given),92.7

row,Compound,viability [%]
1,CSc1nc2c(c(=O)n1-c1ccc(F)cc1)SCC2,93.7
2,COc1ccc(NC(=O)C2CCN(S(=O)(=O)c3cccnc3)CC2)cc1Cl,100
3,Nn1c(SCC(=O)Nc2ccc(F)cc2)nnc1-c1ccccn1,95.7
4,COc1ccccc1C1C=C(c2ccccc2)Nc2nnnn21 (stereo not given),83.7
5,CC1CCN(CC(O)COc2cccc(F)c2)CC1 (stereo not given),92.2
6,COc1ccc(Cl)cc1Nc1nc(N2CCCC2)nc(N2CCCC2)n1,93.3
7,Clc1ccccc1C1CC(c2ccccc2)Nc2ncnn21 (stereo not given),81.2
8,CCN(CCCNS(=O)(=O)c1ccc2c(c1)CCN2C(C)=O)c1cccc(C)c1,82.5
9,Nc1c(S(=O)(=O)c2ccccc2)c2nc3ccccc3nc2n1Cc1ccco1,73.8
10,O=C(c1cc(F)c(F)cc1Cl)N1CCCCC1,90.6
11,CC(=O)N1CCc2c(sc(NC(=O)C3CC3)c2-c2nc3ccccc3s2)C1,63.4
12,CC1=CC(C)(C)N(C(=O)CSc2nnc(-c3ccccc3)o2)c2ccc(C)cc21,66.2
13,O=C(NCCC1=CCCCC1)NC1CCCCC1,87.3
14,Cn1c(C(=O)N2CCCC2)cc2c(=O)n(C)c3ccccc3c21,95.5
15,COc1ccc(C2C(C(=O)NCCN3CCOCC3)c3ccccc3C(=O)N2C)cc1OC (stereo not given),100
16,CCOc1ccc2nc(NC(=O)Nc3cccs3)sc2c1,31.6
17,CC(=O)N1CCC(Nc2ccc(C)cc2)CC1,97.3
18,CC(C)Sc1nc(-c2cccs2)nc2c1c(=O)n(C)c(=O)n2C,69.4
19,CC(=O)Nc1cc(NC(C)=O)c(CC(C)C)s1,101
20,Cc1cc(C)c(NC(=O)C(C)(C)C)c(Cl)c1,86.2

# Reference: PubChem BioAssay
